Data from PubChem BioAssay (EPA / NIEHS).
Calls of active or inactive are those of the source. Rule for the calls: active = hit-call score of the fitted dose curve at least 0.9, where 1 is the maximum; inactive = score below 0.9.

read-out: Interleukin-1 alpha (IL1a), IL1A (gene 3552); experiment: BSK_BE3C_IL1a: BioMAP Diversity Plus: BE3C Assay for Interleukin-1 alpha (IL1a) Biomarker Activity (AID 2283016); details: primary human bronchial epithelial cells; actives raise or lower the signal
Procedure: BSK_BE3C is a cell-based, multiplexed-readout assay that uses bronchial epithelial cell, a human lung primary cell, with measurements taken at 24 hours after chemical dosing in a 96-well plate.BSK_BE3C_IL1a is an assay component measured in the BSK_BE3C assay. It measures IL-1a antibody related to regulation of gene expression using ELISA technology.Data from the assay component BSK_BE3C_IL1a was analyzed into 1 assay endpoint. This assay endpoint, BSK_BE3C_IL1a, was analyzed with bidirectional fitting relative to DMSO as the negative control and baseline of activity. Using a type of binding reporter, gain or loss-of-signal activity can be used to understand changes in the signaling as they relate to the gene IL1A. Furthermore, this assay endpoint can be referred to as a primary readout, because this assay has produced multiple assay endpoints where this one serves a signaling function. To generalize the intended target to other relatable targets, this assay endpoint is annotated to the cytokine intended target family, where the subfamily is interleukins.
The levels of cell surface (or secreted, indicated by the prefix "s") biomarker endpoints were measured by ELISA. Overt cytotoxicity to cells in confluent adherent cultures (all systems other than the BT system) was assessed by measuring total protein levels using sulforhodamine B (SRB) staining in parallel cultures at the time of biomarker measurements, indicated as SRB endpoints. For proliferation assays for adherent cell types, individual cell types are cultured at sub-confluence and relative cell numbers quantified by SRB staining at time points optimized for each system (48 h: 3C and CASM3C systems; 72 h: BT and HDF3CGF systems; 96 h: SAg system). SRB was performed by staining cells with 0.1% SRB after fixation with 10% TCA and reading wells at 560 nm.Viability and proliferation of PBMC (T cells) was quantified by Alamar Blue reduction for the SAg and BT systems. For PBMC viability (referred to as PBMC Cytotoxicity within the assay endpoint names), cells were plated (75,000/well in a 96-well plate) and then chemical samples added for 1 h before addition of activators, SEB and TSST-1 (20 ng/mL final concentration each). Cells were incubated for 90 h. Then, Alamar Blue (20 uL/well) (Invitrogen, Cat DAL1100) was added for 6 h, and the plates were read with a fluorescence microplate reader at 546/580 nm (excitation/emission). For PBMC proliferation, cells were plated and activated as above but incubated for only 16 h prior to addition of Alamar Blue. Plates were read after 6 h.

`CCCC(=NOCC)C1=C(O)CC(CC(C)SCC)CC1=O` (stereo not given) was tested. Which outcome did it give?
The outcome was “inactive”.

With `CCSC(=O)N1CCCCCC1` as the compound, how does the outcome read?
Its outcome is “inactive”.

With `Cn1c(-c2ccccc2)cc(-c2ccccc2)[n+]1C` as the compound, how does the outcome read?
The outcome was “inactive”.

For `CCCCC(O)(Cn1cncn1)c1ccc(Cl)cc1Cl` (stereo not given), which outcome is on record?
The outcome was “inactive”.

For `COc1cc(OC)nc(NC(=O)NS(=O)(=O)c2ncccc2OCC(F)(F)F)n1`, which outcome is on record?
Its outcome is “inactive”.

With `CCOC(=O)C(C)OC(=O)c1cc(Oc2ccc(C(F)(F)F)cc2Cl)ccc1[N+](=O)[O-]` (stereo not given) as the compound, how does the outcome read?
The outcome was “inactive”.

`COP(=S)(OC)Oc1ccc([N+](=O)[O-])c(C)c1` was tested. Which outcome did it give?
Its outcome is “inactive”.

With `COC(=O)N(C(=O)N1CO[C@@]2(C(=O)OC)Cc3cc(Cl)ccc3C2=N1)c1ccc(OC(F)(F)F)cc1` as the compound, how does the outcome read?
Its outcome is “inactive”.

`C=C(C)CN(CC)c1c([N+](=O)[O-])cc(C(F)(F)F)cc1[N+](=O)[O-]` was tested. Which outcome did it give?
The outcome was “inactive”.

`C=CCOC(=O)C(C)(C)OC(=O)c1cc(-n2c(=O)cc(C(F)(F)F)n(C)c2=O)ccc1Cl` was tested. Which outcome did it give?
The outcome was “inactive”.

With `COP(=O)(OC)O/C(C)=C/C(=O)N(C)C` as the compound, how does the outcome read?
The outcome was “inactive”.

For `CC(C)N1C(=O)N(c2ccccc2)CSC1=NC(C)(C)C`, which outcome is on record?
The outcome was “inactive”.

`CCN(CC)c1nc(C)cc(OP(=S)(OC)OC)n1` was tested. Which outcome did it give?
Its outcome is “inactive”.

For `COC(=O)NS(=O)(=O)c1ccc(N)cc1`, which outcome is on record?
Its outcome is “inactive”.

`CCOc1nc(C(Cl)(Cl)Cl)ns1` was tested. Which outcome did it give?
The outcome was “inactive”.

For `Cc1nc(N(C)C)nc(OC(=O)N(C)C)c1C`, which outcome is on record?
Its outcome is “inactive”.

With `Nc1c(Cl)c(Cl)nc(C(=O)O)c1Cl` as the compound, how does the outcome read?
The outcome was “inactive”.

Which outcome does the source give for `O=P(O)(O)CCCl` here?
The outcome was “inactive”.

`CCOP(=O)(OCC)Oc1nc(Cl)c(Cl)cc1Cl` was tested. Which outcome did it give?
Its outcome is “inactive”.

How did the outcome turn out when `CC(C)C1(C)N=C(c2ncccc2C(=O)O)NC1=O` (stereo not given) was run?
The outcome was “inactive”.

With `Nc1c(Cl)c(F)nc(OCC(=O)O)c1Cl` as the compound, how does the outcome read?
The outcome was “inactive”.

Which outcome does the source give for `CCN(CC)C(=O)C(C)Oc1cccc2ccccc12` (stereo not given) here?
Its outcome is “inactive”.

`CCOc1cc(C(C)(C)C)ccc1C1COC(c2c(F)cccc2F)=N1` (stereo not given) was tested. Which outcome did it give?
Its outcome is “inactive”.

For `OC(c1ccc(Cl)cc1)(c1ccc(Cl)cc1)C(Cl)(Cl)Cl`, which AC50 is on record?
The AC50 was 15.1 µM (active).

How did the outcome turn out when `CC(C)=CC1C(C(=O)OCc2coc(Cc3ccccc3)c2)C1(C)C` (stereo not given) was run?
The outcome was “inactive”.

How did the outcome turn out when `N#CN=C1SCCN1Cc1ccc(Cl)nc1` was run?
The outcome was “inactive”.

With `Cc1cc(C)nc(Nc2ccccc2)n1` as the compound, how does the outcome read?
Its outcome is “inactive”.

Which outcome does the source give for `CNC(=O)Oc1cccc2ccccc12` here?
The outcome was “inactive”.

For `CCC(C)n1c(=O)[nH]c(C)c(Br)c1=O` (stereo not given), which outcome is on record?
The outcome was “inactive”.

How did the outcome turn out when `CC1(C)CON(Cc2ccccc2Cl)C1=O` was run?
Its outcome is “inactive”.

How did the outcome turn out when `CC(C)N1C(=O)c2ccccc2NS1(=O)=O` was run?
Its outcome is “inactive”.

Which outcome does the source give for `Cc1c(COC(=O)[C@@H]2[C@H](/C=C(\Cl)C(F)(F)F)C2(C)C)cccc1-c1ccccc1` here?
The outcome was “inactive”.

Which outcome does the source give for `CS(=O)(=O)c1cc(C(F)(F)F)ccc1C(=O)c1cnoc1C1CC1` here?
Its outcome is “inactive”.

For `CN=C=S`, which outcome is on record?
The outcome was “inactive”.

Which outcome does the source give for `CC1(C)C(C=C(Cl)Cl)C1C(=O)OC(C#N)c1cccc(Oc2ccccc2)c1` (stereo not given) here?
The outcome was “inactive”.

With `O=C1C2CC=CCC2C(=O)N1SC(Cl)(Cl)Cl` (stereo not given) as the compound, how does the AC50 read?
Its AC50 is 11.2 µM (active).

How did the outcome turn out when `CN/C(=N\[N+](=O)[O-])NCc1cnc(Cl)s1` was run?
The outcome was “inactive”.

How did the outcome turn out when `COCC(=O)N(c1c(C)cccc1C)C(C)C(=O)OC` (stereo not given) was run?
The outcome was “inactive”.

`CCCCOCN(C(=O)CCl)c1c(CC)cccc1CC` was tested. Which AC50 did it give?
Its AC50 is 36.5 µM (active).

With `Clc1nc(Cl)nc(Nc2ccccc2Cl)n1` as the compound, how does the outcome read?
The outcome was “inactive”.
